IP6K1 inh = inhibitors of human IP6K1 | activity change, % (series mostly up to about 58 µM) | IP6K1 kinase, ADP-Glo luminescence, 2 h; stronger effect = lower value | hit rate 0.81% among 140,000 | Q92551; in the data active = activity change below about -25%; note: % is set by controls: 0 for no effect and ±100 for the full control effect
Target sequence (Q92551 whole entry, looked up): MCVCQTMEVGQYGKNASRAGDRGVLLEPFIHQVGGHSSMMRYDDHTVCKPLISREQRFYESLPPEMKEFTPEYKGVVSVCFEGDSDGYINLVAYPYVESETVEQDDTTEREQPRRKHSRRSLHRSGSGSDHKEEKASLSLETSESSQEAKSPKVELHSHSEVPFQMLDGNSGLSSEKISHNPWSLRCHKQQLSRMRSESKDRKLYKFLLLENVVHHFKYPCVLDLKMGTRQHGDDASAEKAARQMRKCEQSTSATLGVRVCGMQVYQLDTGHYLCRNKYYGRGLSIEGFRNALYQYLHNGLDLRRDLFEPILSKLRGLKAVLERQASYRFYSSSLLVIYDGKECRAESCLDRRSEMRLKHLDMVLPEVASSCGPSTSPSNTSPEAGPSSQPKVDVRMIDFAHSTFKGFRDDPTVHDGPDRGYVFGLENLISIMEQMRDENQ
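ADP-Glo luminescence measures ADP made by human IP6K1 during a 2 h RT reaction with ATP/IP6 (mix at 1.3 mM/130 uM); top library doses 57.5 and 19.1 uM final.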
KDM5B inhibitor = inhibitors of human KDM5B histone demethylase; Q9UGL1; KDM5B demethylase, FDH-coupled NADH fluorescence (FDH is formaldehyde dehydrogenase); Potency, µM (top dose mostly 57.7 µM), actives largely listed as inhibitors; hit rate 2.6% among 220,000; active = well fitted inhibition curve with a large enough effect; inconclusive = small, poorly fitted or top-dose-only effect; inactive = no such curve, though single readings can be large or run the other way; note: potency is the fitted concentration of half-maximal effect; 0% is about no effect; nearly all actives have a fitted effect of over 70% in size
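Compound dilutions met 200 nM (final) KDM5BΔAP for 10 min at room temperature before substrate addition. The substrate mix held 12.5 µM H3K4me3 with cofactors 25 µM α-ketoglutarate and 50 µM Fe²⁺. NADH signal gain over 30 min defined activity.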
* = called active by the depositor; i = inactive; ? = inconclusive; . = not tested or not shown. This is a sample that favours compounds with a hit; in the whole collection about 2.7% have one here.

SMILES | IP6K1 inh | KDM5B inhibitor
COc1ccc(-c2cc3c(ccn3Cc3ccncc3)c(N3CCOCC3)n2)cn1 | -14 | ?
Fc1ccc(CN2CCC3(CC(Cc4ccccc4)=NO3)C2)cc1 (stereo unspecified) | 1 | 32µM*
COC(=O)c1cc(S(=O)(=O)Nc2ccc(Cl)cc2F)c[nH]1 | . | i
O=C1CN(CC(=O)c2c[nH]c3ccccc23)CCN1 | . | i
COc1ccc(C(=O)NC2CCN(Cc3ccc(-c4ccccc4OC)cc3)C2)cc1 (stereo unspecified) | 9 | .
CC(C)=CCN1Cc2ccccc2NC(=O)C12CCNC2 (stereo unspecified) | -21 | ?
CN(Cc1ccccc1)C(=O)c1cc(-c2ccc(C(F)(F)F)cc2)nc2c1cnn2C | -12 | .
Cc1ccc(S(=O)(=O)NCC(c2cccnc2)S(=O)(=O)c2cccs2)cc1 (stereo unspecified) | . | i
O=C1c2cnc(-c3cccc(CO)c3)nc2OCCN1Cc1ccccc1 | -14 | i
COc1cc(F)ccc1-c1cc2c(ccn2Cc2ccncc2)c(N2CCOCC2)n1 | 6 | 35µM*
Cc1ccc(-c2nnc([C@H]3CCN(Cc4ncc[nH]4)C3)o2)cc1 | -10 | 35µM*
CN(Cc1cccnc1)c1ccc2ncc(Nc3cc(F)cc(N4CCOCC4)c3)n2n1 | -5 | ?
CCN(CC)Cc1ccc(CNC(=O)c2c(C)[nH]c3ccccc23)cc1 | . | i
COc1ccc(OC)c(NC(=O)c2cc(-c3ccc[nH]3)n[nH]2)c1 | -5 | i
Cc1cn2nc(C(=O)N3CCCC3)cc2c(=O)[nH]1 | 2 | ?
CCN(CC)c1nc2ccccc2nc1C(=O)Nc1cccc(C)c1 | . | i
COc1ccc(-c2ccc3c(n2)CN(CCOc2ccccc2)C(=O)CO3)cc1 | -9 | 13µM*
COc1ccc(NC(=O)c2ccccc2NC(=O)CSc2nc3ccc(C)cc3[nH]2)cc1 | . | i
Cn1ncc2c(C(=O)NCc3ccc(C(F)(F)F)cc3)cc(-c3ccc(Cl)cc3Cl)nc21 | 9 | .
COc1ccc(-c2nnc(SCc3nc(-c4ccco4)no3)n2CCc2ccccc2)cc1 | . | i
COc1ccc(-c2ncc(CN3CCCC4(C3)CN(C)C(=O)O4)cn2)cc1 (stereo unspecified) | -11 | 14µM*
COCc1ccc2c(c1)c(OC(C)(C)C(=O)NCCCn1ccnc1)nn2Cc1cccc(OC)c1 | 16 | 22µM*
N#CCC(=O)c1ccc2c(c1)OCO2 | . | i
CN(Cc1cccnc1)c1ccc2ncc(Nc3ccc(C(F)(F)F)cc3)n2n1 | -21 | 25µM*
COc1ccc(CN2CCN(c3nc(C)ccc3C#N)CC2CCO)cc1C (stereo unspecified) | 23 | ?
SMILES | IP6K1 inh | KDM5B inhibitor
COc1ccc(NC(=O)c2ccc3c(c2)NC(C)(COCC2CC2)CO3)cc1OC (stereo unspecified) | 21 | i
C#CCNC(=O)c1nc(C(C)(C)C)c2ccccn12 | -8 | 112µM*
CCC(Sc1nnc2c(=O)n(-c3cccc(OC)c3)ccn12)C(=O)Nc1c(C)cccc1C (stereo unspecified) | . | i
Cc1nc(C(=O)NC2CCN(c3ncccc3C#N)CC2)cs1 | 8 | 28µM*
CCc1cc(=O)n(Cc2ccccc2)c(N2CCOCC2)n1 | 14 | i
COc1ccc(C(=O)N2CCCC3(C2)Nc2cccnc2NC3=NC2CCCC2)cn1 (stereo unspecified) | 1 | ?
C=CCOc1cccc(NC(=O)c2ccccc2C)c1 | . | i
CCOc1ccc(-c2cc3c(=O)n(CCNC(=O)Cc4ccccc4C)ccn3n2)cc1 | -2 | 22µM*
CC(C)(C)NC(=O)CCc1ccc(C#N)cc1 | . | i
O=c1ncn(Cc2ccccc2)c2ccc(-c3ccccc3)nc12 | 3 | 35µM*
CCO[C@H]1C[C@@H](O)C12CCN(C(=O)c1cc3nc(C)cc(C)n3n1)CC2 | 31 | 28µM*
C=CCN1CCCN(Cc2ccc(C#N)cc2)CC1 | . | i
Cc1cc(CN2CCC3(CC2)CN(c2ccncn2)CC3CO)n(C)n1 (stereo unspecified) | 27 | i
Cc1ccccc1CC(=O)N1CCCn2cc(-c3cccc(C#N)c3)nc21 | -10 | 22µM*
CN(Cc1cccnc1)c1ccc(-c2nc(COc3ccccc3)no2)cn1 | 15 | 35µM*
O=C(c1cc2ccccc2oc1=O)N1CCCN(C2CC2)CC1 | . | i
CC(NC(=O)c1n[nH]c2ccccc12)C(=O)N1CCN(c2ccccn2)CC1 (stereo unspecified) | 2 | 22µM*
CCCC(N)c1ccc(C23CC4CC(CC(C4)C2)C3)cc1 (stereo unspecified) | . | i
Cc1sc2ncn(CC(=O)NC3CCCc4ccccc43)c(=O)c2c1-c1ccccc1 (stereo unspecified) | . | i
COc1ccc(C(=O)c2sc(Nc3ccc(Cl)cc3)c(C(N)=O)c2N)cc1 | . | i
Cc1nc2ccc(C(=O)NC3CCN(Cc4ccccc4)CC3)cc2nc1C | . | i
C=CCn1cc2c3c(cccc31)[C@H](CC(C)C)N[C@H](C(=O)NCCC)C2 | 16 | ?
CCCCn1c(=O)c(C(=O)NCc2cccs2)nc2cccnc21 | 19 | .
COc1ccccc1CNC(=O)[C@@H]1Cc2cn(C)c3cccc(c23)[C@H](CC(C)C)N1 | -5 | 35µM*
COc1ccc(Cl)cc1-c1ccc2c(c1)C(=O)N1CCN(C(=O)CN)C[C@H]1C(=O)N2 | 26 | 35µM*
SMILES | IP6K1 inh | KDM5B inhibitor
CNC(=O)c1cccc(-c2cnc3[nH]cc(CC(=O)NCc4cccs4)c3c2)c1 | -21 | i
O=C(Nc1cccc(C(F)(F)F)c1)c1nc2c(o1)CCN(Cc1cnc[nH]1)CC2 | 28 | i
CCN(CC)Cc1cc(-c2nc(C3CCOC3)no2)c(-c2ccccc2)o1 (stereo unspecified) | 1 | 25µM*
CCn1cc(CN2CCN(C(=O)CCc3ccccc3)CC2)ccc1=O | -2 | 7.1µM*
O=C(Nc1cccnc1)c1nc2c(o1)CCN(Cc1ccc(F)c(F)c1)CC2 | 18 | i
CN1CC(=O)N(C2CCCCC2)Cc2c1ncnc2N1CCN(c2ncccn2)CC1 | -11 | .
COc1ccccc1-c1nccc2c(=O)cc(-c3ccccn3)oc12 | -17 | ?
Cc1cc(CN2CCC3(CC2)CN(C2CCC2)CC3CO)n(C)n1 (stereo unspecified) | 5 | 18µM*
Cc1ccc(Nc2ccnc(N3CCC(C(=O)NCc4cccs4)CC3)n2)cc1 | 5 | .
O=C(NCc1cccnc1)c1nc(-c2ccc(Br)o2)no1 | . | i
Cc1c(NC(=O)c2ccc([N+](=O)[O-])o2)cccc1-c1nc2ccccc2o1 | . | i
C[C@@H]1CN(C(=O)c2cc(-c3ccco3)nc3c(Cl)cccc23)C[C@]1(C)O | 5 | i
Cc1ccc(CN2CC3ON=C(C(=O)O)C3C2)cc1 (stereo unspecified) | 4 | ?
COc1ccc(CNCc2c(C(=O)O)n(Cc3ccc(F)cc3)c3cc(C)ccc23)cc1OC | 10 | ?
COc1ccc(CN2Cc3[nH]cnc3C[C@H]2C(=O)NC2CCCCC2)c2ccccc12 | 15 | 35µM*
O=C(CSc1oc(-c2ccco2)nc1S(=O)(=O)c1ccc(Br)cc1)c1ccccc1 | -28* | ?
COc1ccccc1-c1ccc(CN2CCC(NC(C)=O)C2)cc1 (stereo unspecified) | 14 | .
O=C(NCc1ccc2c(c1)OCO2)c1nc(-c2cccc(C(F)(F)F)c2)c2cnccn12 | 1 | 28µM*

Bioassay records as filed in PubChem.
